Compounds with a hit are over-represented: about 1.3% of the library has one in this group of screens.
AmpC no deterg – inhibitors of E. coli AmpC beta-lactamase without detergent. Potency, µM (series often up to 57.1 µM), inactives show at the highest dose activity change, negative = inhibition, most hits filed as inhibitors. 330,000 tested, 0.52% active. AID 485341. P00811. AmpC nitrocefin hydrolysis, absorbance 480 nm, 0.0001% Triton;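 further: plate controls were no compound for no effect and no enzyme for full effect; nearly all actives have a fitted effect of over 20% in size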
Target sequence (P00811 whole entry, looked up): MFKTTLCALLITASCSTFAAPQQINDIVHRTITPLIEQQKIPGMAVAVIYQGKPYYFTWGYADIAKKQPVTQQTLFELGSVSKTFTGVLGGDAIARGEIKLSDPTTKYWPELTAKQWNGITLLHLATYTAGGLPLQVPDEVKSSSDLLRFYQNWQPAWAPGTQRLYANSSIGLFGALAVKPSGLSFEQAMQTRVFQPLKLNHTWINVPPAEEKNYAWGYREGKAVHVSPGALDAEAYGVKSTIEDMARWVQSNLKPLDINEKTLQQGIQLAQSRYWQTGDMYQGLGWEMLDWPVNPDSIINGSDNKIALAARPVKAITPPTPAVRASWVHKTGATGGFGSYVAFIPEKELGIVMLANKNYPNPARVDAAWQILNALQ
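20 mM phosphate pH 7.0 + 0.01% (detergent screen) or 0.0001% Triton X-100; 5.3 nM AmpC reagent; cpd preinc 15 min RT; nitrocefin (800 uM stock) to start; A480 q20 s × 4 min; Activity was normalised to no-enzyme and no-compound control wells.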
SARS PLP yeast – inhibitors of SARS-CoV papain-like protease in yeast; S. cerevisiae expressing SARS-CoV PLpro, growth rescue; Potency, µM (highest dose often 32.9 µM), without a hit: at the highest dose activity, positive = growth rescue, usual class: activators; 330,000 tested, 0.19% active; calls by dose curve; further: 0% is about no effect; nearly all actives have a fitted effect of over 55% in size
VACV Venus inh – inhibitors of vaccinia virus (Venus reporter). 330,000 tested, 0.46% active. Potency, µM (series often up to 36.5 µM), for the others: at the highest dose activity change, negative = inhibition, hits mostly inhibitors. Vaccinia virus Venus reporter expression, fluorescence; calls by dose curve; tested in A549 cells; further: on the % scale 0 is the no-effect control and ±100 the full control effect; nearly all actives have a fitted effect of over 30% in size
Vaccinia mCherry – inhibitors of vaccinia virus infection (mCherry reporter signal). Vaccinia virus mCherry reporter infection, fluorescence. Potency, µM (top dose mostly 36.5 µM), inactives show top-dose activity change, negative = inhibition, most hits filed as inhibitors. 310,000 tested, 0.63% active. AID 720579; calls by dose curve; tested in A549 cells; further: on the % scale 0 is the no-effect control and ±100 the full control effect; nearly all actives have a fitted effect of over 35% in size
AmpC inh detg – blocks E. coli AmpC beta-lactamase in detergent assay | AmpC hydrolysis of nitrocefin, absorbance 480 nm, 0.01% Triton | Potency, µM (top dose mostly 114 µM), for inactives: at the top dose activity change, negative = inhibition, hits mostly inhibitors | 370,000 tested, 0.041% active | AID 485294;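 further: 0% = no-compound wells and -100% = no-enzyme wells; nearly all actives have a fitted effect of over 25% in size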
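AmpC (5.3 nM in the dispensed reagent) in 20 mM phosphate pH 7.0 with 0.01% (detergent screen) or 0.0001% Triton X-100 was preincubated with compounds for 15 min at room temperature. Nitrocefin was then added from an 800 uM solution, and hydrolysis was followed at 480 nm.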
* = called active by the depositor; i = inactive; ? = inconclusive; . = no result given; [ ] = remark or other dose. Unless noted, the call rests on the fitted dose curve; in most records, active means well fitted curve in the direction sought with a large enough effect; inconclusive means small, poorly fitted or top-dose-only effect, or another doubt; inactive means no such curve, though single readings can be large; an effect the other way counts as inactive or inconclusive. Potency means the concentration at half of the fitted maximal effect.

SMILES	AmpC no deterg	SARS PLP yeast	VACV Venus inh	Vaccinia mCherry	AmpC inh detg
COc1ccccc1OCC(O)Cn1c(=N)n(Cc2ccccc2)c2ccccc21 (configuration not stated)	21%	8%	.	.	-14%
O=C(C[C@H]1C[C@H](C(=O)N2CCOCC2)[C@@]2(CCC3CCCC3)c3[nH]c4cc(-c5ccco5)ccc4c3CCN2C1=O)NCCC1=CCCCC1	100%	-7%	?	?	.
CCN(CC)S(=O)(=O)c1cc([N+](=O)[O-])ccc1NNC(=O)Nc1ccc(Cl)c(Cl)c1	-46%	3%	16µM*	?	-12%
C#Cc1cccc(C(=O)NCc2nc(-c3cccc(NC(=O)c4ccccn4)c3)oc2C)c1	.	.	0%	i	.
CC(=O)N1CCCc2cc(S(=O)(=O)NCc3ccc(N(C)C)cc3)ccc21	.	.	-16%	-1%	1%
CCC1(C2CCN(C(=O)c3coc4c3C(=O)CCC4)CC2)NC(=O)N(CCc2scnc2C)C1=O (configuration not stated)	.	.	2%	-4%	.
CCn1c(SCC(=O)Nc2ccc3c(c2)OCO3)nc2c(c1=O)SC(C)C2 (configuration not stated)	2.8µM*	-20%	-11%	10%	-1%
O=C(Nc1nnc(-c2ccc3c(c2)CCCC3)o1)c1ccccc1Cl	-53%	-11%	-29%	?	-12%
CC(C)C[C@@H]1NC(=O)[C@H](CCCN)NC(=O)[C@H](C(C)C)NC(=O)[C@@H]2CCCN2C(=O)[C@@H](Cc2ccccc2)NC(=O)[C@H](CC(C)C)NC(=O)[C@H](CCCN)NC(=O)[C@H](C(C)C)NC(=O)[C@@H]2CCCN2C(=O)[C@@H](Cc2ccccc2)NC1=O	.	.	?	4.5µM*	.
C[n+]1c2n(c3ccccc31)N=C(c1cc(C(C)(C)C)c(O)c(C(C)(C)C)c1)CS2	119%	-1%	10µM*	?	4%
COc1ccc2c(c1)OC[C@H]1[C@H]2N2C(=O)c3ccc(F)cc3NC(=O)[C@@]2(C)[C@H]1c1ccccc1	.	.	?	18µM*	.
C[C@@H]1CN([C@H](C)CO)C(=O)c2cc(Br)cnc2O[C@@H]1CN(C)C(=O)Cc1ccccc1	.	.	-7%	i	.
O=C1NC2C(=CC(O)C(O)C2O)c2cc3c(cc21)OCO3 (configuration not stated)	.	.	1µM*	?	.
CS(=O)(=O)c1ncc(Cl)c(C(=O)Nc2ccc3ccccc3c2)n1	-25%	-3%	?	10µM*	-3%
COc1cc(Cl)c(CN2CCOc3ccc(CN4CCCCC4CO)cc3C2)cc1OC (configuration not stated)	.	.	-6%	-12%	.
Cn1cnc([N+](=O)[O-])c1Oc1ccccc1	-9%	15%	?	28µM*	3%
CSc1ncccc1C(=O)NCC1Cc2cc(-c3cnccn3)ccc2O1 (configuration not stated)	.	.	7%	-2%	.
COc1cccc(CNC(=O)c2nnn(CC(=O)Nc3ccc4c(c3)OCO4)c2N)c1	-60%	0%	.	.	1%
Cc1cc(C)nc(Sc2ccc3nnnn3n2)n1	-10%	0%	3.5µM*	0.5µM*	?
Cc1ccc2oc(C(Cl)(Cl)Cl)cc(=O)c2c1	-19%	-8%	?	11µM*	?
O=C1C=CC2(O[C@H](c3ccccc3)[C@@H](c3ccccc3)O2)[C@H](Sc2ccccc2O)C1	.	.	?	10µM*	.
CCCCNC(=O)COC(=O)c1c2c(nc3ccccc13)CCC2	-35%	-1%	-4%	-5%	-7%
CCC1CN(CCNC(=O)c2ccccc2-n2cccn2)Cc2cc(OC)ccc2O1 (configuration not stated)	.	.	-2%	-15%	.
CCC(C)[C@@H](NC(=O)OC(C)(C)C)c1nnc(S(=O)(=O)Cc2cccc(C)c2)o1 (some centres not stated)	14µM*	-13%	?	.	18µM*
C/C(=N\NC(=O)c1c[nH]c2ccccc12)c1ccccn1	-25%	-2%	?	10µM*	5%
SMILES	AmpC no deterg	SARS PLP yeast	VACV Venus inh	Vaccinia mCherry	AmpC inh detg
CCC(=O)N1CCN(c2ccc(NC(=O)c3ccc([N+](=O)[O-])o3)cc2Cl)CC1	-12%	-24%	11µM*	13µM*	2%
C/C(=N\NC(=O)CCCNc1ccccc1)c1ccncc1	-10%	1%	-7%	-2%	5%
CSc1cccc(NC(=O)c2cc(S(=O)(=O)N3CCc4ccccc43)cn2C)c1	10µM*	-11%	-29%	-26%	-16%
Cc1cc(C)nc(N/N=C/c2ccccc2OCc2ccc(Br)cc2)n1	18µM*	-3%	-5%	-11%	-12%
OCCN1CCN(Cc2ccc3c(c2)CN(Cc2cnc(-c4ccccc4)s2)CCO3)CC1	.	.	-5%	-11%	.
COc1ccc(-c2cc(N)n(S(=O)(=O)c3ccc(F)cc3)n2)cc1OC	-1%	11%	?	7.1µM*	-1%
C[C@]12CC(=CO)C(=O)C[C@@H]1CC[C@@H]1[C@@H]2CC[C@@]2(C)[C@H]1CC[C@]2(C)O	-26%	-5%	.	.	50µM*
COc1ccc(Nc2nc(N3CCCCC3)c3ccccc3n2)cc1	-23%	-15%	?	?	3%
CCCNc1c(NS(=O)(=O)c2c(F)c(F)c(F)c(F)c2F)c(=O)oc2ccccc12	-30%	-5%	?	5µM*	0%
Cc1ccc(-c2cc(-c3ccccc3)cc(-c3ccccc3)[n+]2-c2ccccc2)cc1	13%	-10%	10µM*	8.9µM*	0%
COC(=O)C1=CN(c2ccc(C(C)(C)C)cc2)C(N)=C(C#N)C1c1cccc2ccccc12 (configuration not stated)	.	.	-12%	8.9µM*	.
COc1cccc(/C=C/c2cnc3ccccc3n2)c1OC	.	.	52%	-23%	.
Cc1cc(C)nc(Nc2ncc(O)n2-c2ccc(C)c(Cl)c2)n1	0.32µM*	2%	-15%	-13%	-2%
Cc1noc(C)c1CC(=O)NCC1Cc2cc(-c3cccc(OC(F)(F)F)c3)ccc2O1 (configuration not stated)	.	.	-16%	-24%	.
CSc1nc(-c2ccccc2)c(C#N)c(=O)[nH]1	-15%	-1%	-2%	-13%	-12%
CCC1C(=O)NCCN1Cc1ccc2c(c1)CN(Cc1ccc(OC)c(OC)c1)CCO2 (configuration not stated)	.	.	?	-2%	.
O=S1(=O)CCS(=O)(=O)C1c1ccccc1	.	.	?	11µM*	.
COc1cc2c(cc1NC(=O)CN1C(=O)NC3(CCc4ccccc43)C1=O)oc1ccccc12 (configuration not stated)	29%	-14%	?	10µM*	-12%
CC(C)CNC(=S)NC(=O)c1ccc(Cl)cc1Cl	-24%	?	.	.	5%
CCOC(=O)N1CCN(Cc2ccc3c(c2)CN(C(=O)c2cc(-c4ccccc4)on2)CCO3)CC1	.	.	-19%	-24%	.
CCc1ccc2[nH]c(=O)c(CN(Cc3ccccc3OC)Cc3nnnn3Cc3ccco3)cc2c1	0%	0%	28µM*	.	?
CC(C)C[C@H]1CNC(=S)N1CC1CCCN1C[C@H](CC(C)C)N1C[C@H](Cc2ccc(O)cc2)N(CC2CCCCCC2)C1=S (some centres not stated)	.	.	28µM*	?	.
